# From PubChem BioAssay (NCATS)
# Results filed as inconclusive are left out. Where a call stands in place of a potency, no number is given. Calls of active or inactive are those of the source. Unless noted, calls follow the shape of the full dose curve.
# What was measured:
# [1] = Confirmatory qHTS to identify inhibitors of SARS-CoV-2 cell entry (AID 1645844); also: potency is read from the fitted curve at half-maximal effect; nearly all actives have a fitted effect of over 45% in size
# Procedure, shortened: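 HEK293-ACE2 cells were pretreated 1 h with compound, then infected with MLV-based pseudoparticles bearing C-terminally truncated Wuhan-Hu-1 spike for 48 h at 37C; luciferase luminescence normalized to spike PP and bald PP wells.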
# [2] = Cytotoxicity counterscreen for inhibitors of SARS-CoV-2 cell entry (AID 1645845); also: nearly all actives have a fitted effect of over 50% in size; also: potency is read from the fitted curve at half-maximal effect
# Procedure, shortened: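 HEK293-ACE2 cells (Expi293F stably expressing human ACE2) seeded overnight, then compound for 1 h plus 48 h at 37C. Viability as ATP content by luminescence; normalized to wells with cells and media-only wells.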
# CRL-7250 = normal cell line; experiment: qHTS assay to identify novel small-molecules to repurpose for Merkel cell carcinoma treatment (AID 1296009; active = well fitted inhibition curve with a large enough effect; also: nearly all actives have a fitted effect of over 60% in size); settings: MCC and control cell lines, CellTiter-Glo viability, 72 h; series mostly up to 92 µM
# Procedure, shortened: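 Cells were treated for 72 hr at 37 degree celsius with compounds in 8- or 11-point dose response. Viability was read by CellTiter-Glo luminescence, normalized to no-cell (cytotoxicity) and DMSO controls.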
# [3] = Primary qHTS to identify inhibitors of SARS-CoV-2 cell entry (AID 1645846); settings: activity change, negative = inhibition: at 57.1 µM (top of the series) unless noted; also: nearly all actives have a fitted effect of over 45% in size
# Procedure, shortened: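 Luminescence readout (Bright-Glo luciferase) 48 h after pseudoparticle addition. HEK293-ACE2 cells, 1500/well; compound pre-incubation 1 h; Normalized to spike PP and bald PP.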
# [4] = Confirmatory qHTS for VERO E6 Cytotoxicity Assay: Counterscreen for SARS-CoV-2 CPE Assay (AID 1508605); also: nearly all actives have a fitted effect of over 60% in size
# [5] = Confirmatory qHTS for activators (rescue) of SARS-CoV-2 Cytopathic Effect (CPE) (AID 1508606); also: nearly all actives have a fitted effect of over 70% in size
smiles,measurement,setting,value
CCOC(=O)[C@H]1O[C@@H]1C(=O)N[C@@H](CC(C)C)C(=O)NCCC(C)C,Potency,[1],0.0681 µM (active)
same,Potency,[2],inactive
same,Potency,CRL-7250,inactive
Cc1nn(C)c2c1C(c1ccc(C(F)(F)F)cc1)C(C#N)=C(N)O2 (stereo not drawn),Potency,[2],inactive
same,Potency,[3],inactive
same,Potency,CRL-7250,inactive
COc1cc(-c2cc(-c3ccc(N4CCNCC4)cc3)cnc2C)cc(OC)c1OC,Potency,[2],inactive
same,Potency,CRL-7250,inactive
OC[C@H]1O[C@@H](Oc2cc(O)cc(/C=C/c3ccc(O)cc3)c2)[C@H](O)[C@@H](O)[C@@H]1O,Potency,[2],inactive
same,Potency,[3],inactive
same,Potency,CRL-7250,inactive
Cc1[nH]c(/C=C2\C(=O)Nc3ccc(S(=O)(=O)N(C)c4cccc(Cl)c4)cc32)c(C)c1C(=O)N1CCN(C)CC1,Potency,[4],inactive
same,Potency,[5],inactive
same,Potency,[2],inactive
same,Potency,CRL-7250,inactive
CCN(c1cc(C#CCN2CCOCC2)cc(C(=O)NCc2c(C)cc(C)[nH]c2=O)c1C)C1CCC(N(C)CCOC)CC1 (stereo not drawn),Potency,[2],inactive
same,Potency,[3],inactive
same,Potency,CRL-7250,inactive
Cn1nccc1Nc1nccc(-c2ccn([C@H](CO)c3ccc(Cl)c(F)c3)c(=O)c2)n1,Potency,[2],11.2 µM (active)
same,Potency,CRL-7250,inactive
N#Cc1ccc(COC[C@H]2O[C@@H](n3c(NCc4ccc(Cl)c(Cl)c4)nc4c(N)ncnc43)[C@H](O)[C@@H]2O)cc1,Potency,[2],inactive
same,Potency,CRL-7250,inactive
COCCCc1sc(-c2ccccc2)nc1C(=O)Nc1ccccc1-c1nc2cc(CN3CCCC3)cnc2s1,Potency,[2],inactive
same,Potency,[3],inactive
same,Potency,CRL-7250,inactive
Cc1c(-c2ccnn2C)cc(C(=O)NCc2ccc(S(C)(=O)=O)cn2)c(=O)n1-c1cccc(C(F)(F)F)c1,Potency,[2],inactive
same,Potency,[3],inactive
same,Potency,CRL-7250,inactive
CNc1nc(C)nc(N[C@H]2CCC[C@@H](C(=O)NCc3ccc(C#N)cc3C(F)(F)F)C2)n1,Potency,[2],inactive
same,Potency,[3],inactive
same,Potency,CRL-7250,inactive
CN1CC[C@@H](c2c(O)cc(O)c3c(=O)cc(-c4ccc(C(F)(F)F)cc4Cl)oc23)[C@@H]1CO,Potency,[4],inactive
same,Potency,[2],inactive
same,"activity change, negative = inhibition",[3],-12.4%
same,Potency,CRL-7250,inactive
COc1ccc2cc(OCC3(C(=O)O)CN(C(=O)c4ccc(F)cc4)C3)ccc2c1,Potency,[2],inactive
same,"activity change, negative = inhibition",[3],-2.33%
same,Potency,CRL-7250,inactive
